# Experimental data taken from PubChem BioAssay (NCI).
# Compounds without any hit were thinned out: in the full panel of roughly 83,000, 20% have a hit.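 Interpretation: 100, growth as untreated; towards 0, rising growth inhibition; 0, no net growth; 0 to -100, cell death. Compounds scoring below 10 were considered active.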 Values without a mark were called inactive. Activity calls are given as the source filed them.
# System: HCT-116 colon
# Test: NCI-60 one-dose screen, 48 h (100 = growth as untreated, 0 = no growth, -100 = all killed)
# Details: 10 µM unless noted
row,SMILES,growth
1,CC(=O)CC(=O)SC1=NCCS1,116%
2,CCCCCCCCCCCCCCNC(=O)Nc1ccc(Cl)c(Cl)c1,23.6%
3,O=S(=O)(NCc1ccccc1)c1ncnc2nc[nH]c12,108%
4,Cc1cc(-c2ccc(N=Nc3c(S(=O)(=O)O)cc4cc(S(=O)(=O)O)cc(N)c4c3O)c(C)c2)ccc1N=Nc1cc(S(=O)(=O)O)c2ccccc2c1O,96.4%
5,CC1=C/C(=C(\c2cc(C)c(O)c(C(=O)O)c2)c2c(Cl)cccc2Cl)C=C(C(=O)O)C1=O,105%
6,O=C(Nc1ccccc1)Nc1ccc(C(=O)/C=C/c2ccc(N3CCCC3)cc2)cc1,52.9%
7,CC(C)(C)c1cc(C(=O)Nc2ccc(C(=O)NCCN)cc2)cc(C(C)(C)C)c1,12.8%
8,C[C@@H]1C[C@H]2C(=O)O[C@@H](C)[C@H](NC(=O)[C@H](Cc3cc(F)cc(F)c3)NC(=O)Nc3ccc(Cl)cc3F)C(=O)N3C[C@H](O)C[C@H]3C(=O)N3CCN(C)C[C@H]3C(=O)N[C@@H](C)C(=O)N2C1,8.85% (active)
9,C=C(C)[C@@H]1CC[C@]2(COC(=O)c3ccccc3C(=O)O)CC[C@]3(C)[C@H](CC[C@@H]4[C@@]5(C)CC[C@H](OC(=O)c6ccccc6C(=O)O)C(C)(C)[C@@H]5CC[C@]43C)[C@@H]12,21.3% [100 µM]
10,C[C@H]1[C@H](C)CC[C@]2(C(=O)N3CCN(C)CC3)CC[C@]3(C)C(=CC[C@@H]4[C@@]5(C)C/C(=C/c6ccco6)C(=O)C(C)(C)[C@@H]5CC[C@]43C)[C@H]12,19% [100 µM]
11,CCN(CC)CCCC(C)Nc1c2ccc(C)cc2nc2ccc(OC)cc12 (stereo not drawn),16.6%
12,C#C[C@]1(O)CC[C@H]2[C@@H]3CC=C4c5nc(N)sc5CC[C@]4(C)[C@H]3CC[C@@]21C,33.8%
13,COc1cc(C)cc2oc3oc(=O)c(-c4nc5ccccc5s4)cc3c(=O)c12,93.4%
14,COC(=O)[C@]12CCC(C)(C)C[C@H]1C1=CC[C@@H]3[C@@]4(C)C/C(=C/c5cccnc5)C(=O)C(C)(C)[C@@H]4CC[C@@]3(C)[C@]1(C)CC2,-29.4% [100 µM] (active)
15,O=C(Nc1cccc(C2=NCCN2)c1)c1cccc(C(=O)Nc2cccc(C3=NCCN3)c2)c1,99.7%
16,CCOc1cc(NC(=O)c2ccccc2)c(OCC)cc1N,118%
17,CC1(C)CC[C@]2(C(=O)OC(=O)[C@]34CCC(C)(C)C[C@@H]3C3=CC[C@@H]5[C@@]6(C)CCC(=O)C(C)(C)[C@@H]6CC[C@@]5(C)[C@]3(C)CC4)CC[C@]3(C)C(=CC[C@@H]4[C@@]5(C)CCC(=O)C(C)(C)[C@@H]5CC[C@]43C)[C@H]2C1,41% [100 µM]
18,CCCc1cc2cc(-n3nc(C)c4c3CC(C)(C)CC4=O)cc(NC3CCSCC3)c2c(=O)[nH]1,19.8%
19,CC(=O)OC[C@]12CC[C@@H]([C@@H](C)C(N)=O)[C@@H]1[C@H]1CC[C@@H]3[C@@]4(C)CC[C@H](OC(C)=O)C(C)(C)[C@@H]4CC[C@@]3(C)[C@]1(C)CC2,-84.2% [100 µM] (active)

row,SMILES,growth
1,O=C(N/N=C/c1ccc([N+](=O)[O-])cc1)c1ccc(Br)o1,99.4%
2,O=[N+]([O-])c1ccc(O)c(-c2nc3ccccc3s2)c1,73%
3,COc1cccc(-c2[nH]c(=S)ncc2C(=O)c2ccccc2)c1,61.3%
4,COc1ccc2nc3c(cc2c1)C(=O)CC(C(F)(F)F)C3 (stereo not drawn),11.9%
5,CCN(CC)CCCOc1ccc2c(c1)O/C(=C\c1cccc(OC)c1)C2=O,51.8%
6,CCc1cccc(Cl)c1,104%
7,CCCCCN(CCCCC)CCCCCCCCN1CCCc2ccccc21,64.8%
8,COc1ccc2c(c1)c(-c1noc(C(=O)c3cn(C)c4ncc(Br)cc34)n1)cn2C,50.3%
9,NS(=O)(=O)c1ccc(CCN2C(=O)/C(=C\c3ccccc3)C=C2c2ccc(Cl)cc2)cc1,96.5%
10,Cc1ncc(C(=O)Nc2ccc(CN3CCN(C)CC3)c(C(F)(F)F)c2)cc1C#Cc1c(N)ncc2ccc(C#N)cc12,14.5%
11,CCCCN(CCCC)CC(O)c1ccc(OCc2ccccc2)c2ccccc12 (stereo not drawn),53.5%
12,CC[C@]12C=CCN3CC[C@@]4(c5ccc(OC)cc5N(C)[C@H]4[C@@](O)(C(=O)OC)[C@@H]1OC(=O)CCC(=O)O[C@H]1CC[C@H]4[C@@H]5CCC6=CC(=O)CC[C@@H]6[C@H]5CC[C@]14C)[C@@H]32,3.76% [100 µM] (active)
13,CC(C)c1ccc(/C=N/N=C(N)N)cc1,84.3%
14,C=C(C)[C@@H]1CC[C@]2(C(N)=O)CC[C@]3(C)[C@H](CC[C@@H]4[C@@]5(C)CC[C@H](O)C(C)(C)[C@@H]5CC[C@]43C)[C@@H]12,-24.8% [100 µM] (active)
15,CC1(C)CC[C@]2(C(=O)O)CC[C@]3(C)C(=CC[C@@H]4[C@@]5(C)C/C(=C/c6cccnc6)[C@H](O)C(C)(C)[C@@H]5CC[C@]43C)[C@@H]2C1,-33.4% [100 µM] (active)
16,C#CCNC(=O)CC[C@]1(C)[C@H]2CC[C@@H]3[C@@H]([C@@](C)(O)CCC=C(C)C)CC[C@@]3(C)[C@]2(C)CC[C@H]1C(=C)C,16.6% [100 µM]
17,CCOC(=O)c1nn(C2CCCCO2)c2ccc(NC(=O)CSc3nc4ccccc4c(=O)[nH]3)cc12 (stereo not drawn),101%
18,O=C(Nc1ccc(Oc2ccc(F)cc2)c(Cl)c1)c1cccnn1,96.8%
19,CC(=O)n1cc(C=O)c2ccccc21,109%
